High-throughput results: PubChem BioAssay, National Center for Advancing Translational Sciences (NCATS)
Shown is part of a subset that was picked to be rich in hits.
TbPYK inhibitor = qHTS of Trypanosoma Brucei Inhibitors; TbPYK enzyme, Kinase-Glo Plus ATP luminescence, 45 min; Potency, µM (doses to about 76.8 µM), without a hit: at the top dose activity, negative = inhibition, usual class: inhibitors; actives 0.12% (n = 410,000); AID 624173, 2012; further: potency means the concentration at half of the fitted maximal effect; on the % scale 0 is the no-effect control and ±100 the full control effect; nearly all actives have a fitted effect of over 50% in size
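Screened from lowest to highest concentration, compounds were pinned into TbPYK/substrate mixtures, and ADP (130 uM final) was added. Plates sat at room temperature for 45 min prior to Kinase-Glo Plus detection by luminescence.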
Cycloheximide cs = Cycloheximide Counterscreen for Small Molecule Inhibitors of Shiga Toxin; actives 12% (n = 300,000); max response, %; cell reporter, cycloheximide protein synthesis inhibition counterscreen; AID 2314, 2010; in the data active means max response mostly above about 13%, no sharp cut-off; inactive means mostly below about 14%; further: read at 38.3 µM for the half of the compounds with a filed dose; 0% is about no effect
LmPK inh = qHTS Assay for Inhibitors of Leishmania Mexicana Pyruvate Kinase (LmPK). purified LmPK, Kinase-Glo ATP luminescence, 1 h. Potency, µM (series often up to 57.5 µM), for the others: top-dose activity change, negative = inhibition, usual class: inhibitors. actives 0.37% (n = 290,000). AID 1721, 2009; further: potency means the concentration at half of the fitted maximal effect; on the % scale 0 is the no-effect control and ±100 the full control effect
Target sequence (Q27686 whole entry, looked up): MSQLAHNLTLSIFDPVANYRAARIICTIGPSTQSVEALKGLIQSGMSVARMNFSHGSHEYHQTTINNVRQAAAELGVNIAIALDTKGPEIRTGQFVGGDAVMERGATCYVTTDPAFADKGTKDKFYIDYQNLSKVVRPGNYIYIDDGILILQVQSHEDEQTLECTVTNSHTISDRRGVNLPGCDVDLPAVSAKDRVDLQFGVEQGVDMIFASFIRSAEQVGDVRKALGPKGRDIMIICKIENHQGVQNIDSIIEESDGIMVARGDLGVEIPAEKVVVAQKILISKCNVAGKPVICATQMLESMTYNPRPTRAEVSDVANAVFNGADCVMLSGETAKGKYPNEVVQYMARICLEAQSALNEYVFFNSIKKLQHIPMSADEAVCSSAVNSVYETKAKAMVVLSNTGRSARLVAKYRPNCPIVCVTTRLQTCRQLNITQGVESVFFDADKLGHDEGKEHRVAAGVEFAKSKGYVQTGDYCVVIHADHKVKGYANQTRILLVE
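ATP generated from ADP (0.1 mM) and PEP (0.5 mM) by 0.1 nM LmPK over 1 h at room temperature (pH 7.2 imidazole buffer) was detected by coupled luciferase luminescence. Values were normalized to uninhibited and no-enzyme wells.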
Sm TGR block = qHTS Assay for the Inhibitors of Schistosoma Mansoni Peroxiredoxins; Potency, µM (titrated, usually from 114 µM), for the others: at the top dose activity change, negative = inhibition, most hits filed as inhibitors; Schistosoma mansoni thioredoxin glutathione reductase (TGR), Q962Y6; purified TGR, DTNB reduction, TNB absorbance 405 nm; actives 3% (n = 360,000); further: potency means the concentration at half of the fitted maximal effect; on the % scale 0 is the no-effect control and ±100 the full control effect; nearly all actives have a fitted effect of over 60% in size
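TGR 20 nM + NADPH 100 uM (dispensed conc.), cpd preinc 15 min RT; start with NADPH (500 uM addition) then DTNB (15 mM addition). Kinetic TNB absorbance, 405 nm filter. Four-parameter Hill fit across titration.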
Shiga toxin inh = A qHTS for Small Molecule Inhibitors of Shiga Toxin; Vero cells, Shiga toxin protein synthesis inhibition reporter; inhibition, % at 38.7 µM; actives 9.2% (n = 290,000); in the data active means inhibition mostly above about 28%, no sharp cut-off; inactive means mostly below about 43%; further: 0% is about no effect
Giardia FBPA inh = qHTS Assay for Inhibitors of Fructose-1,6-bisphosphate Aldolase from Giardia Lamblia. A8B2U2. purified Giardia FBPA. Potency, µM (top dose mostly 59.6 µM), for the others: top-dose activity, negative = inhibition, hits mostly inhibitors. actives 0.71% (n = 290,000). AID 2451, 2010; further: potency means the concentration at half of the fitted maximal effect; on the % scale 0 is the no-effect control and ±100 the full control effect; nearly all actives have a fitted effect of over 55% in size
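Giardia FBPA (40 nM reagent) was preincubated 10 min at RT with compound (up to 57.5 uM final), then substrate plus GAPDH/TPI/NAD/arsenate coupling system with diaphorase/resazurin was added; resorufin fluorescence (525/598 nm) was read after 20 min.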
Starred values were filed as active, the others as inactive; ? = inconclusive; nt = not tested or not shown. Unless noted, the call rests on the fitted dose curve; in most records, active means well fitted curve in the direction sought with a large enough effect; inconclusive means small, poorly fitted or top-dose-only effect, or another doubt; inactive means no such curve, though single readings can be large; an effect the other way counts as inactive or inconclusive.

SMILES	TbPYK inhibitor	Cycloheximide cs	LmPK inh	Sm TGR block	Shiga toxin inh	Giardia FBPA inh
O=C(COC(=O)C1COc2ccccc2O1)NC(=O)Nc1ccc2c(c1)OCCO2 (configuration not stated)	-11%	15*	2%	0%	35	3%
CCOC(=O)C1=C(C)N(c2ccc(C)c(C)c2)C(=O)/C1=C\c1ccco1	-3%	-3	0%	0%	17	11%
COc1ccc(/C=N/NC(=O)c2cc(-c3ccccc3)nc3ccccc23)c(OC)c1	-8%	18*	-7%	-11%	40	-16%
CCCOc1ccc(N2C(=O)CC(N(O)c3ccccc3)C2=O)cc1 (configuration not stated)	1%	20	-3%	?	113*	2%
O=C(Nc1ccc2oc(=O)ccc2c1)c1ccco1	-6%	22*	4%	7%	31*	7%
Cc1ccc(C(=O)CCc2ccc(N)cc2)cc1	4%	31*	2%	-16%	96*	-7%
CCN(Cc1ccccc1)C(=O)Nc1ccc2c(c1)N(C)C(=O)c1ccccc1S2	-1%	nt	nt	-13%	nt	nt
CC1CCN(C(=O)CSc2ccc(-c3ccc4c(c3)OCCO4)nn2)CC1	-5%	20*	-11%	-10%	35	nt
Cc1nc2sc3c(c2c(=O)n1N)CCC3	5%	6	3%	0%	8	0%
COc1ccc2nc(SCC(=O)N3CCNC3=O)[nH]c2c1	-3%	48*	-7%	4%	79*	1%
CSc1ccccc1-c1nc(-c2ccncc2)no1	-11%	57*	-9%	-11%	82*	-3%
COc1ccccc1CNC(=O)COC(=O)C1CCN(S(=O)(=O)c2ccc(C)c(C)c2)CC1	3%	nt	nt	-11%	nt	nt
COc1ccc(-c2cc(C(=O)NCc3ccco3)c3ccccc3n2)cc1OC	-8%	nt	nt	nt	nt	nt
CCc1ccc2oc(-c3cccc(NC(=O)c4ccc(N5CCC(C)CC5)c([N+](=O)[O-])c4)c3)nc2c1	7%	nt	nt	12%	nt	nt
CCC1CCCCN1C(=O)CSc1n[nH]c(-c2ccccc2Cl)n1 (configuration not stated)	2%	nt	nt	4%	nt	nt
O=C(O)/C=C/C(=O)Nc1ccccc1SC(F)(F)F	-5%	-2	-15%	8.9µM*	10	7%
Cc1ccc(NCC(=O)c2ccccc2)cc1Cl	-16%	24*	-8%	-7%	102*	-1%
COc1cccc(OC)c1C(=O)OCC(=O)NCc1ccco1	1%	nt	nt	50µM*	nt	nt
O=C(Cn1c(-c2cccs2)cc2ccccc21)NCCCN1CCN(c2ccccc2F)CC1	8%	nt	nt	22%	nt	nt
CC(/C=N/n1c(-c2ccc(C)cc2)n[nH]c1=S)=C\c1ccco1	-11%	-1	-6%	-25%	-3	5%
CN(C(=O)Nc1ccccc1)C1CCS(=O)(=O)C1 (configuration not stated)	-8%	-2	0%	0%	8	2%
CCOC(=O)N1CCN(C(=O)CN(c2cccc(Cl)c2)S(=O)(=O)c2ccccc2)CC1	1%	nt	nt	-1%	nt	nt
CC(C)c1ccc2nc3sc(C(=O)N4CCc5ccccc5C4)c(N)c3cc2c1	0%	24*	1%	-2%	118	-14%
CC1=NN(c2ccccc2)C(=O)C1c1ccccc1 (configuration not stated)	-8%	1	-2%	0%	8	-12%
CC(C)(C)NC(=O)c1ccc2c(c1)C(=O)N(C1CCCCC1)C2=O	-6%	48*	-1%	4%	80*	10%
